Only some compounds are listed: those with a hit (about 2.1% of all), similar ones and a draw of the others.
MsrA inh: bovine MsrA inhibition; inhibition, % at 15.5 µM; hit rate 0.75% among 360,000; purified bovine MsrA, absorbance read-out;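 note: 0% = vehicle wells with enzyme and 100% = reference inhibitor wells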
ABCB6 inh MLPCN: inhibitors of human ABC transporter ABCB6; Q9NP58; AID 602162; K562-ABCB6 porphyrin accumulation, flow cytometry, 1 h; stronger effect = lower value; fluorescence ratio to DMSO, % at 10 µM; hit rate 0.19% among 360,000;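 active = fluorescence ratio to DMSO below 75%, the collection mean minus 3 SD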;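 note: signal is porphyrin accumulated inside mitochondria; 100% equals median channel fluorescence of DMSO control wells; lower ratio means ABCB6 inhibition with less porphyrin fluorescence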
bovine MsrA act: activates bovine MsrA enzyme; purified bovine MsrA, absorbance read-out; activation, % at 10.6 µM; hit rate 0.3% among 360,000; AID 602163; in the data active = activation above about 7.5%;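 note: 0% = vehicle and 100% = reference activator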
SMARCA2 act: SMARCA2 function activation, primary screen. hit rate 1% among 370,000. MG213 cells, MMTV-luciferase reporter, dexamethasone, overnight. activation, % at 9.1 µM; in the data active = activation above about 7.8%;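 note: 0% = vehicle wells and 100% = reference activator wells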
MsrA conf: confirmation of bovine MsrA inhibitors; shares compounds with MsrA inh; purified bovine MsrA, absorbance read-out; hit rate 41% among 2,300; inhibition, % at 15.5 µM;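 note: coupled to thioredoxin reductase with NADPH and selenocystamine and DMSO as substrate; 0% = vehicle only and 100% = full effect of reference inhibitor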
Numbers without * were called inactive; x = no result shown. Cut-off read from the data, not from the text of the source, unless noted: active = inhibition above about 4.5%; inactive = the rest.

SMILES	MsrA inh	ABCB6 inh MLPCN	bovine MsrA act	SMARCA2 act	MsrA conf
Cc1ccc(-c2nnc(SCC(=O)NN=Cc3c[nH]c4ccccc34)n2-c2ccccc2)cc1	x	x	x	1	x
O=C(N/N=C\c1ccoc1)c1ccco1	1	94	-8	2	x
C=CCN(CC=C)C(=S)NC(=O)/C=C/c1ccc(OC)cc1	4.8*	102	-9	-2	2
Cc1ccn2c(C(=O)N/N=C\c3ccc4c(c3)OCO4)c(C)nc2c1	7.3*	102	-10	-3	5.5*
Cc1cccc(Cn2cc(COC(=O)N3CCCC3)nn2)c1	x	x	x	-4	x
Cc1[nH]c2ccccc2c1CC(=O)Nc1ccc(Nc2cccnc2)c(Br)c1	0	x	x	-3	x
CC(=O)Nc1cccc(OCCCNC(=O)c2ccc(C(C)(C)C)cc2)c1	0	95	-1	2	x
OC(c1ccccc1)(c1ccccc1)C1CCN(CCCOc2cccc(F)c2)CC1	1	x	x	-5	x
C#Cc1cccc(Nc2nc(NCc3ccccc3OC)nc3ccsc23)c1	18*	96	-2	-9	11*
c1ccc(-c2nc3nc4ccccc4nc3n2CC2CCCO2)cc1 (centres undefined)	5.2*	101	-5	4	5.2*
Cc1ccc(-n2c(SCC(=O)Nc3ccc(Oc4ccccc4)cc3)nnc2-c2ccco2)cc1	x	x	x	-5	x
CCN(CC)c1ccc(/C=N/NC(=S)NC)c(O)c1	4	164	-3	2	x
Cc1ccc(C(=O)Nc2ccc3c(c2)nc2n3CCSC2)cc1	0	99	-3	4	x
CC(C)N1CCCCC(NC(=O)c2ccc(Cl)cc2Cl)C1=O (centres undefined)	x	x	x	-2	x
Cc1ccc(-c2onc3ccc(C(=O)/C=C/N(C)C)cc23)cc1	1	93	0	2	x
Cc1ccc2c(c1)C(CS(=O)(=O)NC1CCCC1)NC2 (centres undefined)	x	x	x	-1	x
CC1(CC(=O)N/N=C/c2cc(Br)c(O)cc2O)OCCO1	6.1*	98	-11	-4	5.3*
NCC(=O)Nc1ccc(Cl)cc1C(=O)c1ccc[nH]1	5.0*	99	-12	-5	1
CN(C)c1ccc(C(=O)N/N=C/c2ccccn2)cc1	7.4*	100	-3	2	4
CC(C)c1ccc(OCc2cccc(C(=O)N/N=C/c3cccnc3)c2)cc1	0	100	2	5	x
O=C(CSc1cccc[n+]1[O-])Nc1ccccc1C(F)(F)F	0	104	-9	-2	x
CN(C)c1ccc(/C=N/NC(=O)c2ccc3c(c2)OCCO3)cc1	5.0*	105	-4	6	5.5*
CN/C=C1\C(=O)C(C)(C)Oc2ccc3ccc(=O)oc3c21	5.4*	104	-6	-1	4
COc1cc(OC)cc(-c2c(C#Cc3ccsc3)c3cc(-c4cccc5[nH]cc(C=O)c45)ccc3n2C)c1	4.9*	108	-11	-1	3
N#Cc1c(N2CCCC2)ccc(Br)c1Cl	6.0*	104	-11	-3	9.0*
SMILES	MsrA inh	ABCB6 inh MLPCN	bovine MsrA act	SMARCA2 act	MsrA conf
CC1=CC(=O)[C@@H](O)[C@@H](c2ccccc2Br)N1C	5.3*	99	-5	-5	4
CC(C)(C)CSc1nnc(-c2cccnc2)n1Cc1ccccc1	x	x	x	-2	x
O=C(O)c1cc(-c2ccc(/C=N/N3C(=O)C4C5C=CC(CC5)C4C3=O)o2)ccc1Cl (centres undefined)	7.4*	98	-4	-3	5.8*
CN(C)/C=C1\N=C(c2cccs2)OC1=O	7.7*	102	-8	0	5.5*
O=C(CN1C(=O)S/C(=C\c2ccccc2)C1=O)NNC(=O)c1ccccc1O	4	100	-3	-1	x
CCOC(=O)[C@@]12CCCC3=C1N(CCC3)C(=O)[C@H]2CC(=O)NCc1ccc(C)o1	x	x	x	0	x
COc1ccc(CCNC(=O)C/C(C)=N/NC(=O)C2CCCCC2)cc1OC	0	98	-9	-3	x
CCc1nc(Nc2ccncc2)c2oc3ccccc3c2n1	4.7*	101	-4	7	4
Cn1c(O)c(N=NC(=O)CNC(=O)c2cccnc2)c2ccccc21	4.7*	101	-2	-3	2
COc1ccc(-n2nnc3c(SC(C(C)=O)C(=O)N(C)C)ncnc32)cc1 (centres undefined)	5.4*	97	-5	2	3
COc1cc(C(=O)N/N=C/c2sccc2C)cc(OC)c1OC	5.1*	100	-2	2	4
